Assay results from PubChem BioAssay (NCATS).
Results filed as inconclusive are left out. The source made the active and inactive calls. Calls come from the whole dose curve; as a rule, active = well fitted curve in the direction sought with a large enough effect; inconclusive = small, poorly fitted or top-dose-only effect, or another doubt; inactive = no such curve, though single readings can be large; an effect the other way counts as inactive or inconclusive.

Key:
[1] = biological target: Rap guanine nucleotide exchange factor 3 (Homo sapiens) (UniProt O95398); experiment: Confirmatory qHTS for agonist of cAMP-regulated guanine nucleotide exchange factor 3 (EPAC1) (AID 1645881);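 note: EPAC1 catalysed release of BODIPY-GDP from Rap1B seen as fluorescence loss; 100% = effect of cAMP agonist control; nearly all actives have a fitted effect of over 75% in size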
[2] = biological target: Rap guanine nucleotide exchange factor 4 (Homo sapiens) (UniProt Q8WZA2); experiment: Confirmatory qHTS for agonist of cAMP-regulated guanine nucleotide exchange factor 4 (EPAC2) (AID 1645884);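 note: nucleotide exchange releases bodipy-GDP from Rap1 and this lowers its fluorescence; % is set by controls: 0 for no effect and ±100 for the full control effect; nearly all actives have a fitted effect of over 65% in size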
[3] = biological target: Rap guanine nucleotide exchange factor 4 (Homo sapiens) (UniProt Q8WZA2); experiment: Confirmatory qHTS for antagonist of cAMP-regulated guanine nucleotide exchange factor 4 (EPAC2) (AID 1645885); note: nearly all actives have a fitted effect of over 25% in size; note: potency is the fitted concentration of half-maximal effect
[4] = biological target: Rap guanine nucleotide exchange factor 3 (Homo sapiens) (UniProt O95398); experiment: Counterscreen qHTS for agonist of cAMP-regulated guanine nucleotide exchange factor 3 (EPAC1) (AID 1645889); note: % of control where 0% means no effect; nearly all actives have a fitted effect of over 40% in size
In short: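 Rap1B–BODIPY-GDP (250 nM) with 50 uM GDP; compounds pin-transferred to 9.74 nM–152 uM final (activator) or from 7.32 nM upwards (inhibitor). Fluorescence Ex/Em 480/540 nm read at 5 and 30 min, then after adding cAMP or buffer, at room temperature.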

Rap guanine nucleotide exchange factor 4 (Homo sapiens), sequence (Q8WZA2 whole entry, looked up): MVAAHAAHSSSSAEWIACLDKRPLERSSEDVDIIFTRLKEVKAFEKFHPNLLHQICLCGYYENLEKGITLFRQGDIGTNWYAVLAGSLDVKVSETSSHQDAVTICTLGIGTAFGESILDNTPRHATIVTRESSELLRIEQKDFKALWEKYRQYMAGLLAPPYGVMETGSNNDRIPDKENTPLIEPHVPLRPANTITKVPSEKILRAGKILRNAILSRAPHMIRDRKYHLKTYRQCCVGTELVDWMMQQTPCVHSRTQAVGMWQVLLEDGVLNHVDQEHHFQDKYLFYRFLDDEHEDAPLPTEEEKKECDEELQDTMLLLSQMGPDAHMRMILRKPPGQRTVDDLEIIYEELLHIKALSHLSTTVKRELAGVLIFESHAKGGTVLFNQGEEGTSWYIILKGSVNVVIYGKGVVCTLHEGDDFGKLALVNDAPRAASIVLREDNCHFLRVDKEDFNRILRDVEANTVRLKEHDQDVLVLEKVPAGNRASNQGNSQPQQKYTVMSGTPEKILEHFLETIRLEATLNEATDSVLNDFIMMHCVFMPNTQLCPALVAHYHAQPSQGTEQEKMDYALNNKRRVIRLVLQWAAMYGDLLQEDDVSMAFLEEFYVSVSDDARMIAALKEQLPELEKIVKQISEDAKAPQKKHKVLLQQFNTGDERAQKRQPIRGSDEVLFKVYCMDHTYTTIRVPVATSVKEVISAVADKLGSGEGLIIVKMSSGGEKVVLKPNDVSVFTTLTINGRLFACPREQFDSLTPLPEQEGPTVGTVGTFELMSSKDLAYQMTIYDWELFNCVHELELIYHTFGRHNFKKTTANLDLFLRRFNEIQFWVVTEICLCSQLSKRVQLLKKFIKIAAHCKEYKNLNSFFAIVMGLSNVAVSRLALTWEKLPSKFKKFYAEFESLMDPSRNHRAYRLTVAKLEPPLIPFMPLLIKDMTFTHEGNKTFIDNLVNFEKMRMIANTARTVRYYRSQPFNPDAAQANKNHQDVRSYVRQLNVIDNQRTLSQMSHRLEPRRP
Rap guanine nucleotide exchange factor 3 (Homo sapiens), sequence (O95398 whole entry, looked up): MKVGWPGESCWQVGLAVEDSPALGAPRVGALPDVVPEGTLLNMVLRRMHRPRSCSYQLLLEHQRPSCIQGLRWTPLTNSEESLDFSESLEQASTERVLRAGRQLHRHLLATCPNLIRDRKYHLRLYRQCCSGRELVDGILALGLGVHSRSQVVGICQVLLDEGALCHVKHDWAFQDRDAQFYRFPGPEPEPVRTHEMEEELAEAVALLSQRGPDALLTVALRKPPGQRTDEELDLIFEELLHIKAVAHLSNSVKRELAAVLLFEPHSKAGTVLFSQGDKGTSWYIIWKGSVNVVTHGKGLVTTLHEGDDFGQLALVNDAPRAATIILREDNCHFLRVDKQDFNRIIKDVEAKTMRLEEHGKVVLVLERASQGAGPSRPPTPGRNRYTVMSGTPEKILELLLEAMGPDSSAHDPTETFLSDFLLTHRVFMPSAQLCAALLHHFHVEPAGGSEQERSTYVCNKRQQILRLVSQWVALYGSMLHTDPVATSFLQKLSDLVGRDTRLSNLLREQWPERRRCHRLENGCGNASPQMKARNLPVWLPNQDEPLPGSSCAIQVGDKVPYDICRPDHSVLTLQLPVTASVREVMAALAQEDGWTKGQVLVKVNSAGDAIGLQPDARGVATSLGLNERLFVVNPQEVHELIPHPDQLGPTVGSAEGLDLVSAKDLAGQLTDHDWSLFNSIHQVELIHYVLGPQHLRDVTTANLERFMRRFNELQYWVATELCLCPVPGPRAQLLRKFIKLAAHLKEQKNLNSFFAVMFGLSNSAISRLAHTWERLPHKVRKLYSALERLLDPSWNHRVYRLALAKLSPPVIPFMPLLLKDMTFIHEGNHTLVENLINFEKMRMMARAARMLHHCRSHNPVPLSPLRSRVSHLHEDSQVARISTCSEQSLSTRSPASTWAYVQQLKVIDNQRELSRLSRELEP

CCC(Oc1ccccc1)C(=O)Nc1ccccc1N1CCCCC1 (centres undefined)
inactive: Potency [1] | Potency [2] | Potency [3] | Potency [4]

CC1(C)CC(CCN(Cc2ccccc2)C(=O)c2ccco2)(c2ccccc2)CCO1 (centres undefined)
inactive: Potency [1] | Potency [2] | Potency [3] | Potency [4]

COCOCCn1cc(CN2CCS(=O)(=O)N(Cc3ccc(-c4ccc(OC)cc4)cc3)C(CC(C)C)C2=O)nn1 (centres undefined)
inactive: Potency [1] | Potency [2] | Potency [3] | Potency [4]

CCCCCC(=O)N1c2ccccc2C(C)(c2ccccc2)CC1(C)C (centres undefined)
inactive: Potency [1] | Potency [2] | Potency [3] | Potency [4]

CC1=CCC[C@@H]2[C@@](C)(CC/C(C)=C/C(=O)O)[C@H](C)CC[C@@]12C
inactive: Potency [1] | activation [2] 7.29% [at 17.1 µM, percent relative to cAMP agonist control] | Potency [3] | activation [4] 10.7% [at 30.8 µM]

C=CCNC(=O)c1oc2ccc(S(=O)(=O)N(CC)CC)cc2c1C
inactive: Potency [1] | Potency [2] | Potency [3] | Potency [4]

COC(=O)CC1(c2ccc(OC)cc2)C(=O)c2ccccc2C1=O
inactive: Potency [1] | Potency [2] | Potency [3] | Potency [4]

NC(CSC(c1ccccc1)(c1ccccc1)c1cccc2ccccc12)C(=O)O (centres undefined)
inactive: Potency [1] | activation [2] -1.78% [at 17.1 µM, percent relative to cAMP agonist control] | Potency [3] | activation [4] 5.6% [at 30.8 µM]

CCc1ccc2c(c1)NC(=O)C2(C)Cc1ccc(C(F)(F)F)o1 (centres undefined)
inactive: Potency [1] | Potency [2] | Potency [3] | Potency [4]

O=S(=O)(c1ccc2nc(-c3ccco3)c(-c3ccco3)nc2c1)N1CCOCC1
inactive: Potency [1] | activation [2] 6.85% [at 17.1 µM, percent relative to cAMP agonist control] | Potency [3] | activation [4] 21.3% [at 30.8 µM]

CCC/C=C/c1ccc(CN2C(CC(C)C)C(=O)N(Cc3cn(Cc4ccco4)nn3)CCS2(=O)=O)cc1 (centres undefined)
inactive: Potency [1] | Potency [2] | Potency [3] | Potency [4]

CCCCC[C@H](C)N1C[C@@H](COCc2ccccc2)Oc2cc(N3CC[C@@H](O)C3)ccc2S1(=O)=O
inactive: Potency [1] | activation [2] 6.13% [at 17.1 µM, percent relative to cAMP agonist control] | Potency [3] | activation [4] 5.17% [at 30.8 µM]

O=C(COC(=O)COc1ccc(Cl)cc1Cl)NC1CCCC1
inactive: Potency [1] | activation [2] 9.18% [at 17.1 µM, percent relative to cAMP agonist control] | Potency [3] | activation [4] -1.05% [at 30.8 µM]

CCN(Cc1ccccc1)S(=O)(=O)c1cc2c3c(c1)CCN3C(=O)CC2
inactive: Potency [1] | activation [2] 0.922% [at 17.1 µM, percent relative to cAMP agonist control] | Potency [3] | activation [4] -5.83% [at 30.8 µM]

C[C@@H]1CC=C[C@H]2[C@H]1C(=O)N(Cc1ccccc1)[C@H]2c1ccc(C(F)(F)F)cc1
inactive: Potency [1] | activation [2] -4.74% [at 17.1 µM, percent relative to cAMP agonist control] | Potency [3] | activation [4] 7.88% [at 30.8 µM]

CC(C)(C)OC(=O)N1CCC(c2c(C(=O)NCCN3CCC(Cc4ccccc4)CC3)cnn2-c2cccc(Cl)c2)CC1
inactive: Potency [1] | Potency [2] | Potency [3] | Potency [4]

Nc1cc(OC(=O)c2cccs2)nn1S(=O)(=O)c1ccc(F)cc1
active: Potency [3] 84.9 µM
inactive: Potency [1] | Potency [2] | Potency [4]

CC(C)(C)c1ccc(C(=O)N2CCCC(c3nc4c(nnn4Cc4cccc(F)c4)c(=O)[nH]3)C2)cc1 (centres undefined)
inactive: Potency [1] | Potency [2] | outcome [3] inactive [at 12.7 µM] | Potency [4]

O=C(O)c1cc(NN=Nc2cccc([N+](=O)[O-])c2)cc([N+](=O)[O-])c1
inactive: Potency [1] | activation [2] 1.11% [at 17.1 µM, percent relative to cAMP agonist control] | Potency [3] | activation [4] 8.61% [at 30.8 µM]

CC1(C(=O)NS(=O)(=O)c2ccc3ccccc3c2)CCN1C(=O)Cc1ccc(-c2ccccc2)cc1 (centres undefined)
inactive: Potency [1] | activation [2] 1.72% [at 17.1 µM, percent relative to cAMP agonist control] | Potency [3] | activation [4] 21.8% [at 30.8 µM]

CCC(NC(=O)c1ccccc1NC(=O)c1ccco1)C(=O)NNC(=O)c1ccc(OC)cc1 (centres undefined)
inactive: Potency [1] | activation [2] 0.808% [at 17.1 µM, percent relative to cAMP agonist control] | Potency [3] | activation [4] 9.27% [at 30.8 µM]

Cc1cccc(N2C(=O)C(O)=C(C(=O)c3cccs3)C2c2cccc(Oc3ccccc3)c2)n1 (centres undefined)
inactive: Potency [1] | Potency [2] | Potency [3] | Potency [4]

CC(C)(C)c1ccc(S(=O)(=O)NC(=O)C2(C)CCN2C(=O)Cc2ccc(-c3ccccc3)cc2)cc1 (centres undefined)
inactive: Potency [1] | activation [2] -4.75% [at 17.1 µM, percent relative to cAMP agonist control] | Potency [3] | activation [4] 6.27% [at 30.8 µM]

O=C(O)c1sccc1SCc1ccc(Cl)c(Cl)c1
inactive: Potency [1] | Potency [2] | Potency [3] | Potency [4]

C[C@H]1CN([C@@H](C)CO)S(=O)(=O)c2ccc(Br)cc2O[C@@H]1CN(C)Cc1ccccc1
inactive: Potency [1] | Potency [2] | Potency [4]
active: Potency [3] 23.9 µM

CC1CN(C(=O)c2ccc(-c3cccc(C(F)(F)F)c3)o2)CC(C)O1 (centres undefined)
inactive: Potency [1] | activation [2] 6.74% [at 17.1 µM, percent relative to cAMP agonist control] | Potency [3] | activation [4] 1.55% [at 30.8 µM]
